Screening data deposited in PubChem by several laboratories.
CYP2C9 act: CYP2C9 (human) activation | recombinant CYP2C9, luciferin-H conversion, luminescence; stronger effect = higher value; factor 1 = untreated enzyme, 0 = blocked | activation factor at 5 µM | actives 1.4% (n = 96,000) | AID 1024;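 active = activation factor of 2 or more for CYP2C9 at a 5 µM dose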;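 note: 0 = sulfaphenazole-blocked wells and 1 = vehicle-only wells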
CYP2C9 inh: inhibitors of human CYP2C9; actives 20% (n = 96,000); inhibition, % at 5 µM; AID 777; CYP2C9 Supersomes, luciferin-H conversion, luminescence;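 active = blocking of liver enzyme CYP2C9 beyond about 50% at 5 µM, limit read from the data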
CYP2C19 act: activators of human cytochrome P450 2C19 | 96,000 tested, under 10 active | P33261 | AID 1025 | activation factor at 5 µM | recombinant CYP2C19, luciferin-H EGE luminescence; stronger effect = higher value; 0 = fully inhibited enzyme, 1 = untreated enzyme;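 active = activation factor of at least 2 at 5 µM in the primary screen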;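 note: 0 = wells with 2.5 mM tranylcypromine and 1 = vehicle-only wells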
Target sequence (P33261 whole entry, looked up): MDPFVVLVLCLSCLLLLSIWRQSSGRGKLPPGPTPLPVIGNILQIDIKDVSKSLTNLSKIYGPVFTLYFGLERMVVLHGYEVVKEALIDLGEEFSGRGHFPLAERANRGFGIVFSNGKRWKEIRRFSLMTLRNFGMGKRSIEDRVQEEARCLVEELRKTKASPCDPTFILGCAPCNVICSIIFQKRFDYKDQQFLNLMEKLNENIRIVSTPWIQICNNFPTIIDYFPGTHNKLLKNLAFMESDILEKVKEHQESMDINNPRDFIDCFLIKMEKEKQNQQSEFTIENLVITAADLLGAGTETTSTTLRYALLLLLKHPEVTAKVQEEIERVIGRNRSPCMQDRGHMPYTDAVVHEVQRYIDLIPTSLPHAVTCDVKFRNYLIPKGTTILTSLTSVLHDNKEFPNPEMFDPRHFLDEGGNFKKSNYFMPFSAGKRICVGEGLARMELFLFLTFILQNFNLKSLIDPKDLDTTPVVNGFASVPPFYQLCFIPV
Measles CPE: protection of cells from measles virus | Measles virus-infected cells, CPE protection, absorbance | AID 841 | actives 1.5% (n = 140,000) | protection (pct of control), % at 4 µM; in the data active = protection mostly above about 24%, no sharp cut-off; inactive = mostly below about 26%
CYP2C19 inhib: human CYP2C19 inhibition; P33261; CYP2C19 Supersomes, luciferin-H EGE luminescence, 30 min; inhibition, % at 5 µM; actives 21% (n = 96,000);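 active = CYP2C19 inhibition above a set limit at 5 µM in the primary screen, cut at about 50% in these data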;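 note: plate controls were negative control wells for no effect and 2.5 mM tranylcypromine positive control for full effect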
Starred values were filed as active, the others as inactive. Hits are enriched below; roughly 22% of the tested compounds scored in any of these assays.

`Cc1ccccc1NC(=O)C1Cc2ccccc2CN1C(=O)OCc1ccccc1` (stereo not drawn) gave Measles CPE 9.
`CC(C)(C)OC(=O)N1CCC[C@H]1c1nnc(SCc2ccccc2Cl)o1` gave CYP2C9 act 0.6, CYP2C9 inh 37, CYP2C19 act 0.7, Measles CPE 6 and CYP2C19 inhib 33.
Screening Cn1cnnc1SCC(=O)Nc1sc2c(c1C#N)CCCCC2 returned Measles CPE 32*.
COc1cc(/C=N/NC(=O)c2cccnc2)ccc1OS(=O)(=O)c1ccc(C)cc1 was read as Measles CPE 7.
`Cc1ccccc1NS(=O)(=O)c1cc(C(=O)Nc2cccc(N(C)S(C)(=O)=O)c2)ccc1C` gave CYP2C9 act 0.2, CYP2C9 inh 78*, CYP2C19 act 0.6, Measles CPE 6 and CYP2C19 inhib 38.
Screening COC(=O)c1ccc(NC(=O)C(C)Oc2ccccc2)cc1 (stereo not drawn) returned CYP2C9 act 0.2, CYP2C9 inh 84*, CYP2C19 act 0.6, Measles CPE 14 and CYP2C19 inhib 42.
Screening CCCNC(=S)N1CCC(C(=O)c2ccc(OC)cc2)CC1 returned Measles CPE 22.
Screening CCN(CCCNC(=O)CN1C(=O)COc2ccccc21)c1cccc(C)c1 returned CYP2C9 act 0.3, CYP2C9 inh 67*, CYP2C19 act 0.2, Measles CPE 3 and CYP2C19 inhib 82*.
For O=C(CSc1cccs1)Nc1ccc2ccccc2c1 the results were CYP2C9 act 0.4, CYP2C9 inh 64*, CYP2C19 act 0.4, Measles CPE 11 and CYP2C19 inhib 60*.
Screening CCN1C(c2ccc(F)cc2)=CS/C1=C(\C#N)c1nnc2n1-c1ccccc1SC2 returned CYP2C9 act 2.3*, CYP2C9 inh -127, CYP2C19 act 0.7, Measles CPE 17 and CYP2C19 inhib 29.
Screening C=CCNC(=O)/C(C#N)=C/c1ccc(OS(=O)(=O)c2ccc(C)cc2)c(OC)c1 returned Measles CPE 9.
For Cc1ccc(NC(=S)NC(NC(=O)C(C)(C)C)C(Cl)(Cl)Cl)c(C)c1 (stereo not drawn) the results were CYP2C9 act 0.1, CYP2C9 inh 90*, CYP2C19 act 0.6, Measles CPE 5 and CYP2C19 inhib 40.
`Cc1cc(C)c2[nH]c(=O)c(CN(Cc3cccs3)C(=S)NCc3ccco3)cc2c1` gave Measles CPE 6.
`O=c1[nH]c(CSc2nnc(-c3ccncc3)n2Cc2ccco2)nc2ccccc12` gave CYP2C9 act 0.4, CYP2C9 inh 56*, CYP2C19 act 0.5, Measles CPE 5 and CYP2C19 inhib 47.
Screening Cc1onc(-c2ccccc2)c1C(=O)N1CCCSC1=Nc1ccccc1 returned CYP2C9 act 0.4, CYP2C9 inh 61*, CYP2C19 act 0, Measles CPE 2 and CYP2C19 inhib 98*.
`CNCC(=O)Nc1c(C)n[nH]c1C` gave Measles CPE 4.
`CCn1c(=O)n(CC)c2cc(S(=O)(=O)Nc3ccccc3C)c(C)cc21` gave CYP2C9 act 0.2, CYP2C9 inh 76*, CYP2C19 act 0.3, Measles CPE 6 and CYP2C19 inhib 72*.
Cc1c([N+](=O)[O-])cc(C(=O)Oc2ccc(Br)cc2C(=S)N2CCCCC2)cc1[N+](=O)[O-] was read as CYP2C9 act 0.7, CYP2C9 inh 33, CYP2C19 act 0.5, Measles CPE 14 and CYP2C19 inhib 54*.
Cc1ccccc1OCCCn1c(=O)sc2ccccc21 was read as CYP2C9 act 0.5, CYP2C9 inh 55*, CYP2C19 act 0.7, Measles CPE 2 and CYP2C19 inhib 33.
`COC(=O)c1ccccc1NC(=O)C1CCCC1` gave CYP2C9 act 1.4, CYP2C9 inh -39, CYP2C19 act 0.4, Measles CPE 8 and CYP2C19 inhib 57*.
Screening CCc1ccc(-c2nn(-c3ccccc3)cc2C2SCC(=O)N2Cc2ccco2)cc1 (stereo not drawn) returned CYP2C9 act 0.3, CYP2C9 inh 67*, CYP2C19 act 0.6, Measles CPE 17 and CYP2C19 inhib 44.
CCOC(=O)Cn1c(C)c(Br)c(=O)c2cccc(C)c21 was read as CYP2C9 act 1, CYP2C9 inh -4, CYP2C19 act 1.1, Measles CPE 8 and CYP2C19 inhib -5.
For Cc1cn(Cc2ccccc2)c(=O)[nH]c1=O the results were CYP2C9 act 0.9, CYP2C9 inh 9, CYP2C19 act 0.9, Measles CPE 12 and CYP2C19 inhib 12.
Cc1cc(NC(=O)c2cc3n(n2)C(C(F)(F)F)CC(c2ccco2)N3)no1 (stereo not drawn) was read as CYP2C9 act 0.5, CYP2C9 inh 51*, CYP2C19 act 0.9, Measles CPE 19 and CYP2C19 inhib 13.
For COc1cccc(C(=O)N(Cc2ccc3c(c2)OCO3)Cc2nc3ccccc3c(=O)[nH]2)c1 the results were CYP2C9 act 0.2, CYP2C9 inh 81*, CYP2C19 act 0.3, Measles CPE 8 and CYP2C19 inhib 74*.
Screening COc1ccc(N2C(=O)C3CCCN3C2c2cccc(F)c2)cc1Cl (stereo not drawn) returned CYP2C9 act 0.9, CYP2C9 inh 8, CYP2C19 act 0.9, Measles CPE 1 and CYP2C19 inhib 8.
For C=CCn1c(SCC(=O)Nc2cc(NC(C)=O)ccc2OC)nnc1-c1ccccn1 the results were CYP2C9 act 0.8, CYP2C9 inh 19, CYP2C19 act 0.6, Measles CPE 14 and CYP2C19 inhib 38.
`O=C(NC1CCCCC1)N1CCCc2ccccc21` gave CYP2C9 act 0.9, CYP2C9 inh 14, CYP2C19 act 0.5, Measles CPE 2 and CYP2C19 inhib 53*.
COc1cc(-c2nnn(CC#N)n2)ccc1OCc1ccccc1 was read as CYP2C9 act 0.2, CYP2C9 inh 76*, CYP2C19 act 0, Measles CPE 19 and CYP2C19 inhib 96*.
CCOCCCNS(=O)(=O)c1ccc(OC)c(Cl)c1Cl was read as Measles CPE 5.
C=C(C)Cn1c(=O)c2c(nc3n2CCN3c2cccc(Cl)c2C)n(C)c1=O was read as CYP2C9 act 0.5, CYP2C9 inh 50*, CYP2C19 act 0.9 and CYP2C19 inhib 6.
`O=C(CSc1nc(C2CCCCC2)n(-c2ccccc2)n1)NCC(F)(F)F` gave Measles CPE 16.
Screening CC1CCCC(NC(=O)COC(=O)c2cc(S(=O)(=O)N3CCCCC3)ccc2N2CCOCC2)C1C (stereo not drawn) returned CYP2C9 act 0.2, CYP2C9 inh 82*, CYP2C19 act 0.2, Measles CPE 7 and CYP2C19 inhib 78*.
O=C(Cn1cnc2ccccc2c1=O)Nc1cccc(-c2nnc3n2CCCCC3)c1 was read as CYP2C9 act 0.5, CYP2C9 inh 49, CYP2C19 act 0.4, Measles CPE 3 and CYP2C19 inhib 57*.
COc1ccc([N+](=O)[O-])cc1NC(=O)Nc1ccccc1 was read as Measles CPE 8.
O=S(=O)(CC12C3C4C5C1C2C(Br)(C43)C51OCCO1)c1ccccc1 (stereo not drawn) was read as Measles CPE 8.
